Test results: the supplement of paper PMC4166925
± gives the standard deviation of the averaged measurements. Over roughly 33,000 sequences, “E-score (dimensionless, -0.5 to 0.5)” has its median near -0.049; the highest 2% begin near 0.37. The sample as a whole holds a higher share of the highest values than the screen did.

Each sequence was assayed on T1, PmTbr T-box DNA-binding domain (GST fusion) (assay: PBM E-score of 8-mer (E-score (dimensionless, -0.5 to 0.5)); Tbr is Tbrain of the sea star Patiria miniata (Pm) or the sea urchin Strongylocentrotus purpuratus (Sp); higher = stronger binding preference). Settings: the construct has about 5 more residues each side.
T1 sequence: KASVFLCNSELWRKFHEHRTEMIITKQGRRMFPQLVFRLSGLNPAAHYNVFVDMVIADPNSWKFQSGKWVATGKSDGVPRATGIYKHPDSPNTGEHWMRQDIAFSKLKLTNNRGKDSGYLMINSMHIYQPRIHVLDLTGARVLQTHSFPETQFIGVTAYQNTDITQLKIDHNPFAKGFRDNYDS
Outline: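 Universal Agilent oligonucleotide arrays, made double-stranded by primer extension, were incubated with 200 nM GST-fused Tbr T-box DNA-binding domain in PBS (pH 7.5). The protein was expressed in BL21 E. coli at 20 °C and purified by glutathione affinity chromatography. After scanning and quantification, the Universal PBM Analysis Suite assigned an enrichment E-score to each ungapped 8-mer, averaged over duplicate arrays.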

Sequence	PBM E-score of 8-mer
ATAGTGTG	0.393 ± 0.033
GCTGTCAA	0.323 ± 0.014
ATGTTTCA	-0.174 ± 0.074
GGCGAGAA	0.339 ± 0.005
GAAGTGCC	0.263 ± 0.019
AGTGTCTA	0.213 ± 0.017
ACTGCGAG	0.179 ± 0.04
AAGTGCCG	0.289 ± 0.025
AGCTGTGG	0.0136 ± 0.075
CACACCTA	0.476 ± 0.009
GGTGCGTA	0.2616 ± 0.00075
GCCATAAA	-0.0292 ± 0.012
AGAGTGTC	0.385 ± 0.0076
CCGTGAAA	0.222 ± 0.019
ACACATCC	0.3871 ± 0.0015
GAGACCTA	-0.16 ± 0.033
CTGCGAAC	0.324 ± 0.013
TAGTTCGA	0.16 ± 0.056
ATTGGCAG	0.0761 ± 0.012
AGGGGGAA	-0.14 ± 0.053
GATATCAC	0.331 ± 0.021
CCGCCCGA	0.0216 ± 0.052
AAAGTGTG	0.435 ± 0.012
GCCACCAC	0.122 ± 0.08
GACACGGC	0.187 ± 0.038

Sequence	PBM E-score of 8-mer
CGTCTTCA	-0.00878 ± 0.0017
CCGGTGTC	0.247 ± 0.0031
GACCTTAC	-0.313 ± 0.028
GAGGGTGC	0.389 ± 0.018
TCAATGCA	-0.268 ± 0.037
GTGTGCCA	0.237 ± 0.025
TCGAAAGA	-0.172 ± 0.05
AACACCGT	0.329 ± 0.0059
GAGTGCGC	-0.0278 ± 0.044
ATATACGG	-0.038 ± 0.039
GTGTCGCA	0.415 ± 0.0083
AACCTCAC	0.219 ± 0.015
GATCGAAC	-0.0822 ± 0.031
TTCGCGAA	0.3702 ± 0.0034
AACTGATG	0.0361 ± 0.047
CGGTAAAG	-0.102 ± 0.037
CACACCGC	0.334 ± 0.027
TTGTGAAA	0.344 ± 0.027
ATAGCACC	0.416 ± 0.012
AGACACAT	0.184 ± 0.0023
GACAACAA	0.194 ± 0.046
CACACGTA	0.357 ± 0.0053
AAATTCAC	0.263 ± 0.021
GGCGCTAC	0.346 ± 0.037
ACACGTTC	0.337 ± 0.013

Sequence	PBM E-score of 8-mer
AAAGGTGT	0.478 ± 0.0057
GAAGGACA	-0.0775 ± 0.028
ACAGGTGG	0.331 ± 0.022
CGAAAGCC	-0.0801 ± 0.046
GTGAGAAA	0.458 ± 0.012
CAATGTCG	0.119 ± 0.014
GCACCTAC	0.382 ± 0.0042
CAAATACA	-0.164 ± 0.0057
AGTTCACC	-0.0448 ± 0.0017
TAATGCGA	0.0983 ± 0.054
CTGTGTGA	0.298 ± 0.018
AGATGTTG	0.0167 ± 0.014
CGACACCC	0.439 ± 0.022
CAGGAGAC	-0.136 ± 0.017
GCAGGTAA	-0.0867 ± 0.05
CGTGTTAA	0.409 ± 0.029
AACTGTGG	0.00267 ± 0.0079
CCACTTCG	0.254 ± 0.028
AATCTTCA	-0.068 ± 0.038
CATGTCAC	0.352 ± 0.0093
GGCTTAAA	-0.302 ± 0.016
CCCGGTCG	-0.111 ± 0.059
AAAAGGTT	-0.0316 ± 0.041
ATGGTGAC	0.262 ± 0.049
AGTGAGAA	0.421 ± 0.025

Sequence	PBM E-score of 8-mer
CACCCCCG	0.216 ± 0.014
CACCAGGG	0.0472 ± 0.096
GCTTTACC	-0.126 ± 0.066
GTTGACGA	0.211 ± 0.012
AAGAACCC	-0.192 ± 0.042
AATAGGTG	0.428 ± 0.013
TGTCGACA	0.371 ± 0.0078
ACACGTGA	0.292 ± 0.017
CGGCGCTA	0.239 ± 0.033
CCCAAAAC	0.0141 ± 0.0023
GAAGGTGA	0.406 ± 0.011
GTGTTAGA	0.419 ± 0.0094
CACGTGTC	0.385 ± 0.0079
CATTGCCG	0.0765 ± 0.039
AATAACAC	0.339 ± 0.052
GCCACCTA	0.336 ± 0.033
AGCGTGAC	0.3524 ± 0.0023
CCGTCACA	0.325 ± 0.024
GGGGTGTA	0.175 ± 0.0049
CGTGAAAA	0.338 ± 0.026
CCACCTTA	0.246 ± 0.036
GTAGTGCA	-0.21 ± 0.062
AACCTAGG	-0.0117 ± 0.074
AATAGGTA	-0.0644 ± 0.018
ATGACACC	0.463 ± 0.0098

Sequence	PBM E-score of 8-mer
ACTTAAAG	0.0623 ± 0.041
CGTGCAAA	0.11 ± 0.0028
AGGTGATA	0.468 ± 0.0054
ATAGGTGA	0.345 ± 0.028
ACCGACAC	0.391 ± 0.02
CGGGGCAA	-0.147 ± 0.097
AGGCAGCG	-0.0107 ± 0.078
CCCGAATC	0.00343 ± 0.029
CTGTTCAC	0.263 ± 0.012
CTCTGAGC	-0.0449 ± 0.047
ACGTGTTA	0.442 ± 0.015
AGGCCCTC	-0.448 ± 0.0054
GAAGTGAC	0.379 ± 0.017
AAGACATT	-0.203 ± 0.097
ACACGTTG	0.374 ± 0.0049
GAATTGTC	0.184 ± 0.0043
AAACTTGC	0.122 ± 0.029
CGGTGTCC	-0.00395 ± 0.072
ATAAGGTG	0.387 ± 0.0095
AATCACCT	0.311 ± 0.017
CTATTATC	-0.101 ± 0.018
ATGGCACG	0.189 ± 0.041
GACTGAGA	-0.181 ± 0.085
CTTGTCAA	0.305 ± 0.034
GCTTCACA	0.301 ± 0.014

Sequence	PBM E-score of 8-mer
GACACATC	0.372 ± 0.0069
AGCTATAA	-0.182 ± 0.011
AGGCGCGC	0.152 ± 0.021
ATCACAGC	0.211 ± 0.024
CACCTAGC	0.418 ± 0.0047
CTCCCAAC	-0.0412 ± 0.0027
CTATGCAC	-0.129 ± 0.042
TAGTGAAA	0.144 ± 0.048
CGCACCAG	0.2978 ± 0.0014
ACGGAAAT	-0.189 ± 0.071
CGTTAACA	0.372 ± 0.044
ATGTGTCA	0.4653 ± 0.0037
CGACTTCC	-0.183 ± 0.002
AGCGTGAA	0.381 ± 0.004
ATACCTAC	-0.172 ± 0.0048
TCAAGAAA	-0.17 ± 0.11
GAGTGTCA	0.436 ± 0.0041
GTGTAGAA	0.164 ± 0.051
AACTTAGA	-0.157 ± 0.055
AACACTTC	0.442 ± 0.014
GAGCGCAC	-0.0637 ± 0.099
GGTGTCGA	0.461 ± 0.0086
TCACCTAA	0.383 ± 0.0065
GAGTGACA	0.373 ± 0.017
ATTGTCGC	0.292 ± 0.024

Sequence	PBM E-score of 8-mer
CTGTGCTA	0.0225 ± 0.0027
AAAGTGAA	-0.00138 ± 0.15
GCGCGTGA	0.322 ± 0.0044
CCTTGTAA	-0.0975 ± 0.037
ACTGCAGT	0.185 ± 0.034
CCAACAAC	0.0262 ± 0.0053
CCCACACA	0.17 ± 0.0076
GCGGCAGC	0.0309 ± 0.0077
GGTCGAGA	-0.252 ± 0.058
CATCGCAA	0.0368 ± 0.039
CTTCGCGC	0.3742 ± 0.0014
GCTAAGGA	-0.08306 ± 0.00035
AACCTCCA	-0.158 ± 0.028
CTGTGGAC	-0.104 ± 0.0043
AGGGCAAG	-0.2 ± 0.018
CGTCACAA	0.175 ± 0.033
ACGTGAGG	0.159 ± 0.04
AAGTGCTA	0.448 ± 0.016
ATGTCAAG	-0.0802 ± 0.059
ACACCCAG	0.339 ± 0.021
CATCTATC	-0.196 ± 0.023
AGAGCACT	-0.194 ± 0.044
